Source: PubChem BioAssay (several laboratories)
Hits are enriched below; roughly 1.5% of the tested compounds scored in any of these assays.
GLD-1 RNA inh – GLD-1-TGE RNA interaction inhibition (C. elegans); Q17339; purified GLD-1 + fluorescein TGE RNA, fluorescence polarization; 320,000 compounds, 0.44% hits; inhibition, % at 5.96 µM;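 active = percent inhibition above a per-plate cutoff, the plate mean of test compounds plus 3 SD, cut at about 30% in these data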;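 also: 0% = DMSO wells with GLD-1 and probe and 100% = wells lacking GLD-1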
Target sequence (Q17339 whole entry, looked up): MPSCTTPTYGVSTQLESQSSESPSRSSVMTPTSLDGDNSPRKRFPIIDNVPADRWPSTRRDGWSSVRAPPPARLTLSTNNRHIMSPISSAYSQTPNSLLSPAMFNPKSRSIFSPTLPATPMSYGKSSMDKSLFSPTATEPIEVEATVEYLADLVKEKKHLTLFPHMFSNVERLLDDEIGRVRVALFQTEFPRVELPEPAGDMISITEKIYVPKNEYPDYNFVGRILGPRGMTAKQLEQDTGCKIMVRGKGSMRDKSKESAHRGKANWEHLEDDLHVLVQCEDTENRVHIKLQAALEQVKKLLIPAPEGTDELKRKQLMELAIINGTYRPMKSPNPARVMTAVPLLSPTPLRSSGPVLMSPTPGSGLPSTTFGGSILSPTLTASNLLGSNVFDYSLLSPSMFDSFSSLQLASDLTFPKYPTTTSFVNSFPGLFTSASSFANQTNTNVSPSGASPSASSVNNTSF
EBV gp42 block – inhibitors of Epstein-Barr virus glycoprotein 42; Q1HVG2; Fluorescence polarization binding assay, mP read-out; inhibition, % (tested at 21.74 µM); 220,000 compounds, 0.42% hits; in the data active = inhibition above about 50%
MCL1-BIM inh – MCL1-BIM-BH3 interaction inhibition (human); Q07820; GST-MCL1 / FITC-Bim-BH3 fluorescence polarization; inhibition, % at 10.9 µM; 320,000 compounds, 0.68% hits;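 active = inhibition above the mean inhibition of all tested compounds plus 3 SD, set per campaign, cut at about 40% in these data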;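 also: 0% = DMSO wells and 100% = unlabeled Bim-BH3 peptide control; higher means more loss of mP so more displacement of Bim peptide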
BCLXL inh – Bcl-xL (human) inhibition. inhibition, % at 10.9 µM. GST-Bcl-xL / FITC-Bim BH3 peptide fluorescence polarization. Q07817. AID 2129. 320,000 compounds, 0.7% hits;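 active = inhibition above the mean of all tested compounds plus 3 SD, cutoff set per campaign, cut at about 30% in these data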;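 also: 0% = DMSO wells and 100% = unlabeled Bim-BH3 peptide competitor; inhibitors lower millipolarization by displacing the labeled peptide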
Target sequence (Q07817 whole entry, looked up): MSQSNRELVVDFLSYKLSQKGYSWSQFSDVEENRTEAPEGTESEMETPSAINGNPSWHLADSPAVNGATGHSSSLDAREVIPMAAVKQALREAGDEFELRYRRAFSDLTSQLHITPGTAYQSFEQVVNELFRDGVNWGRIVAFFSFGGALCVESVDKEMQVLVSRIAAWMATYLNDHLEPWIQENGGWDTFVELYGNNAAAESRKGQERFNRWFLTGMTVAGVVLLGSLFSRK
eLon inh – inhibitors of E. coli Lon protease. 360,000 compounds, 0.42% hits. inhibition, % at 7.94 µM. purified E. coli Lon protease, fluorescence polarization; in the data active = inhibition above about 13%, passing the limit was not always enough;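 also: 0% = enzyme with probe and DMSO and 100% = no enzyme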
MEX-5 binding – C. elegans MEX-5 TCR-2 RNA binding activity; MEX-5/FITC-TCR2 RNA binding, fluorescence polarization; hits give low values; 300,000 compounds, 0.38% hits; AID 1832; activity score (negative = inhibition of binding), % at 10 µM;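 active = inhibition past about -25% in most replicates, and total fluorescence under double the plate's negative control median, limit read from the data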;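 also: 0% = DMSO and -100% = 5 µM competing unlabeled TCR2 RNA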
Bcl-xL conf – Bcl-xL (human) inhibition, MCL1 counter-screen confirmation | 1,700 compounds, 54% hits | inhibition, % at 10.9 µM | GST-Bcl-xL / FITC-Bim BH3 peptide FP binding | shares compounds with MCL1-BIM inh;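 active = inhibition above a cutoff equal to the mean inhibition of all tested compounds plus 3 SD, cut at about 30% in these data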;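 also: 0% = DMSO wells and 100% = unlabeled Bim BH3 control peptide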
MCL1 BIM confirm – MCL1-BIM-BH3 interaction inhibition, confirmation; shares compounds with MCL1-BIM inh; GST-MCL1 / FITC-Bim-BH3 fluorescence polarization; inhibition, % at 10.9 µM; 1,700 compounds, 61% hits; AID 2168;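 active = inhibition above the average of all tested compounds plus 3 SD, cut at about 40% in these data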;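 also: 0% = DMSO wells and 100% = unlabeled Bim-BH3 control peptide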
An asterisk follows results filed as active; ? = inconclusive; . = no result shown; + = active, no number.

SMILES | GLD-1 RNA inh | EBV gp42 block | MCL1-BIM inh | BCLXL inh | eLon inh | MEX-5 binding | Bcl-xL conf | MCL1 BIM confirm
CCCCN(C(=O)c1cc(-c2ccco2)nc2ccccc12)c1c(N)n(CCCC)c(=O)[nH]c1=O | 15 | . | 45* | 21 | 8 | 1 | 17 | 31
Cc1ccc2c(c1)Sc1c(ccc3ccccc13)N2 | -3 | -6 | 71* | 67* | 21 | -3 | 80* | 104*
Cc1ccc(C(=O)NC2CCN(CC(=O)NC3CCC(C)CC3)CC2)cc1 (stereo unspecified) | -5 | . | -4 | 1 | -1 | 1 | . | .
Cc1cc(N)ccc1-n1c(C)ccc1C | 4 | -4 | 13 | 11 | -12 | 1 | . | .
COc1cccc(-c2cc(C(=O)Nc3ccc(N(C)C(C)=O)cc3)c3cc(Br)ccc3n2)c1 | 0 | . | 6 | 0 | -9 | 3 | . | .
COCCCNC(=O)/C(C#N)=C/c1c(N2CCN(c3ccccc3)CC2)nc2c(C)cccn2c1=O | 23 | . | 99* | 91* | 22 | -5 | 37* | 41*
COc1c(-c2ccc(O)cc2)oc2cc(O)cc(O)c2c1=O | 4 | -16 | 43* | 9 | 4 | . | 23 | 86*
CNCCCOc1cccc(Oc2ccccc2)c1 | 3 | -20 | 46* | 3 | 3 | 0 | 5 | 2
O=C(Cn1nnc(-c2ccccc2)n1)N/N=C/c1cccc([N+](=O)[O-])c1O | 5 | -8 | 46* | 4 | 3 | -2 | 47* | 87*
CSc1cccc(NC(=O)Nc2ccccc2C(N)=O)c1 | -1 | -5 | -17 | -2 | 2 | -1 | . | .
O=Cc1ccc(OC(=O)CCCCC(=O)Oc2ccc(C=O)cc2)cc1 | 2 | . | 5 | 1 | 1 | 0 | . | .
Cc1cc(Cl)ccc1Nc1ncccc1C(N)=O | 1 | 6 | -2 | 3 | -8 | -1 | . | .
Cc1ccc[n+](-c2[nH]c(=O)sc2/C=N/NC(=O)c2ccccc2[O-])c1 | 31* | 53* | 75* | 44* | 6 | -27* | 39* | 56*
Oc1cccc(C=Nc2cccc3ccccc23)c1O | 24 | . | 66* | 38* | -8 | -4 | 31* | 52*
COc1cccc(N2CCN(C(=O)c3cc4c(=O)n(Cc5ccccc5)ccc4nc3C)CC2)c1 | -17 | . | -11 | -3 | -25 | 3 | . | .
COc1cc(NC(=O)CCCN2C(=O)NC(C)(C)C2=O)cc(OC)c1 | 5 | . | -1 | 4 | 1 | . | . | .
O=C1ON(Cc2ccccc2)C(c2ccccc2)N1c1ccccc1 (stereo unspecified) | . | . | . | . | -13 | . | . | .
COc1cc(NC(=O)c2cccc3c(-c4cnn(C)c4)coc23)cc(OC)c1OC | . | . | . | . | 5 | . | . | .
COCCNC(=O)C1CCCN(C(=O)c2ccc(F)c(C)c2)CC1 (stereo unspecified) | . | . | . | . | 5 | . | . | .
CC(C)C1Nc2ccc(C(=O)O)cc2C2C=CCC21 (stereo unspecified) | 28 | -6 | 82* | 48* | -3 | -54* | 36* | 48*
CNC(=O)C1Cc2c(-c3ccccc3Oc3ccccc3)ccnc2O1 (stereo unspecified) | . | . | . | . | -14 | . | . | .
O=C(O)c1cccc2c1C(=O)c1ccc(N3CCCC3)cc1S2(=O)=O | 80* | . | 131* | 112* | 48* | . | 104* | 122*
CC(C)N(Cc1nc(-c2ccc(Cl)cc2)no1)Cc1nccn1C | 4 | -4 | 3 | 5 | -5 | 4 | . | .
CC(=O)c1cc(-c2ccccc2)n(CC(=O)N2CCN(C3CCCC3)CC2)c1C | 15 | -3 | 55* | 45* | 28 | -17 | 19 | 24
O=C(Cc1ccc(Br)cc1)N(Cc1ccccc1)c1ccccn1 | -1 | 4 | 3 | 7 | -1 | -2 | . | .
SMILES | GLD-1 RNA inh | EBV gp42 block | MCL1-BIM inh | BCLXL inh | eLon inh | MEX-5 binding | Bcl-xL conf | MCL1 BIM confirm
O=C(NNC1=Nc2cccc3cccc1c23)c1ccc(Br)cc1 | 14 | 60* | 41* | 28 | -29 | -5 | 57* | 81*
Cc1ccc(S(=O)(=O)NCc2ccccc2)cc1C(=O)N1CCCCCCC1 | 3 | . | 5 | 0 | -8 | -2 | . | .
COC(=O)CCCC1=CC2=CC(=O)C(C)(OC(=O)c3ccc(Cl)nc3)C(=O)C2=CO1 (stereo unspecified) | 57* | . | 66* | 55* | . | -35* | 46* | 69*
COc1ccccc1N1N=C(C(=O)c2ccccc2)C2C(=O)N(c3ccc(Br)cc3)C(=O)C21 (stereo unspecified) | -5 | 17 | -15 | -4 | 0 | ? | . | .
CN1C(=O)/C(=C/c2ccc(-c3ccccc3[N+](=O)[O-])o2)SC1=Nc1ccc(Cl)c(C(=O)O)c1 | 25 | -3 | 74* | 44* | -4 | ? | 23 | 40
CC1=NN2C(=N)/C(=C\c3ccc(SCc4ccccc4)o3)C(=O)N=C2S1 | -2 | 5 | 5 | -5 | -27 | -20 | . | .
COc1ccc(S(=O)(=O)/N=C2/NC(=O)/C(=C\c3ccco3)S2)cc1 | -2 | 11 | 55* | 28 | -19 | -16 | 13 | 11
CS/C(Nc1cc(Cl)ccc1Cl)=C(/C#N)C(=O)c1ccco1 | 1 | -4 | 54* | 8 | 2 | 1 | 13 | 25
Oc1cccc(C=NCc2ccccc2)c1O | 13 | 2 | 64* | 30 | 21 | 0 | 32* | 65*
COCCCNC(=O)c1ccc2c(=O)n(Cc3ccc(OC)cc3)c(=O)[nH]c2c1 | 3 | -4 | 3 | -1 | -3 | -1 | . | .
CCCc1nc(SC2CCCC2)c2c(=O)n(C)c(=O)n(C)c2n1 | 3 | -18 | + | 1 | 5 | -2 | 4 | 5
CN1CC=C2C(C#N)=C(N)C(C#N)(C#N)[C@H](c3cccs3)[C@H]2C1 | 79* | 36 | 118* | 112* | 109* | -68* | 63* | 71*
O=C(NCCc1nnc2ccc(SCC(=O)N3CCCC3)nn12)c1ccccc1 | -7 | . | -1 | 1 | 2 | 1 | . | .
Cc1c(Br)c(=O)oc2c(Br)c(O)c(O)cc12 | 6 | -10 | 68* | 24 | -9 | -11 | 36* | 84*
Cc1cc(=O)n2nc(N3CCC(C(=O)NCCc4ccc(Cl)cc4)CC3)sc2n1 | -1 | . | -1 | 3 | 0 | -2 | . | .
O=C(CN1c2cccc3cccc(c23)S1(=O)=O)NCc1ccc(F)cc1 | 1 | . | . | . | -13 | . | . | .
Cc1ccc(S(=O)(=O)CCC(=O)Oc2ccc(-c3nnco3)cc2)cc1 | 2 | . | -1 | 0 | -3 | 2 | . | .
CCOC(=O)Cc1cnc(NC(=O)CSc2nc(N)cc(N)n2)s1 | -3 | -12 | 1 | 2 | 1 | -1 | . | .
